Measured values: PubChem BioAssay AID1063 (University of Pittsburgh Molecular Library Screening Center, 2008)
About 18,000 (9%) of roughly 200,000 compounds were called active. Rule as the data show it: active = inhibition above about 50%; inactive = the rest. The full list was thinned out, with actives kept by preference. Where a SMILES comes first, the peptide text is derived from it. [ ]: non-standard residue; d: D form. ξ: configuration not given here. ξM = CSCCC(N)C(=O)O

Test: Leishmania major promastigote growth inhibition, primary screen (AID 1063);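 also: promastigotes grown with compound for 44 hours at 28 °C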
Conditions: Leishmania major promastigotes, resazurin fluorescence viability; at 10 µM; active compounds read high
With CCCCCOC(=O)NCCOC(=O)Nc1ccc(C(=O)OCC)cc1 the inhibition was 59.2% (active). For CCCNC(=O)CN(Cc1ccccc1F)S(=O)(=O)c1ccc(C)cc1, the inhibition was 100% (active). In the case of Cc1cccc(C(=O)NNC(=O)c2cccc([N+](=O)[O-])c2)c1, the inhibition is reported as 4.56% (inactive). In the case of COc1ccccc1OCC(=O)OCn1c(SC)nnc(C)c1=O, the inhibition is reported as 58% (active). In the case of CC(C)(C)NC(=O)Cn1cnc2cc([N+](=O)[O-])ccc2c1=O, the inhibition is reported as 3.94% (inactive). For C=CCOc1c(CNn2cn[nH]c2=S)cccc1OC, the inhibition was 25.5% (inactive). For CC1=C(C)CC(C(=O)NC(C)CCc2ccccc2)C(C(=O)O)C1 (centres undefined), the inhibition was 17.2% (inactive). In the case of CN(CCC1CCOCC1)Cc1cn[nH]c1-c1ccc(-c2ccccc2)cc1, the inhibition is reported as 66.8% (active). With COc1ccc(/C=C2\CCc3ccccc3C2=O)c(OC)c1OC the inhibition was 8.72% (inactive). With CCOC(=O)c1ccc(NC2Nc3cc(C)nn3S2)cc1 (centres undefined) the inhibition was 1.08% (inactive). For CCOC(=O)N1CCN(Cc2nc(N)nc(Nc3ccc(C)cc3)n2)CC1, the inhibition was 3.79% (inactive). For CC(C)C(=O)Nc1cccc(NC(=O)c2ccc([N+](=O)[O-])cc2Cl)c1, the inhibition was 6.59% (inactive). For CCCN(C(=O)CSc1nnnn1C)c1c(N)n(Cc2ccccc2)c(=O)[nH]c1=O, the inhibition was -5.81% (inactive). For Cc1cc(O)c(NC(=O)c2ccc(C)c([N+](=O)[O-])c2)cc1C, the inhibition was 1.25% (inactive). In the case of C/C(=N\NC(=S)NC(C)C)c1ccc(C(C)(C)C)cc1, the inhibition is reported as 15% (inactive). For COc1cc(/C=N/n2c(C)n[nH]c2=S)ccc1OCc1ccccc1, the inhibition was 36.4% (inactive). In the case of Cc1ccnc(SCC(N)=O)n1, the inhibition is reported as -7.56% (inactive). For CCn1c(SCC(=O)NCc2ccco2)nnc1-c1ccc(N)cc1, the inhibition was -3.78% (inactive). For Cc1cccc(N(C(=O)Cc2cccs2)C(C(=O)NCc2ccco2)c2ccncc2)c1 (centres undefined), the inhibition was 6.9% (inactive). For CCC(C)(C)NC(=O)C(c1ccccn1)N(C(=O)c1csnn1)c1ccccc1 (centres undefined), the inhibition was -5.39% (inactive). With C(=N\Nc1ccc2ccccc2n1)/c1ccc2c(c1)OCO2 the inhibition was 52.1% (active). With N/C(=N\OC(=O)CCC1CCCCC1)c1ccccn1 the inhibition was -4.7% (inactive). With CCn1c(SCc2ccccc2)nc2c(c1=O)SCC2 the inhibition was -0.56% (inactive). With COc1ccc(/C=N/NC(=O)c2cccc(C(F)(F)F)c2)cc1 the inhibition was 12% (inactive). With COc1cc(OC)c(C(=O)Nc2ccccc2-c2ccccc2)cc1OC the inhibition was 82.5% (active). In the case of COCCn1c(=O)[nH]c(=O)c2cc(C(=O)c3cc(OC)ccc3O)cnc21, the inhibition is reported as 0.78% (inactive). In the case of Cc1cccc(N(C(=O)c2ccc(CN3CCOCC3)o2)C(C(=O)NC2CCCCC2)c2ccc(F)cc2)c1 (centres undefined), the inhibition is reported as -5.01% (inactive). For Cc1cc(C)n(-c2ccc(C(=O)O)cc2[N+](=O)[O-])n1, the inhibition was -1.85% (inactive). In the case of Cn1c(SCC(=O)Nc2ccc(Br)cc2F)nnc1-c1ccco1, the inhibition is reported as -5.27% (inactive). With CCOc1ccccc1NC(=O)c1cccnc1 the inhibition was -2.23% (inactive). For Cc1ccc(N=Cc2c(O)cc(C)oc2=O)c(C)c1, the inhibition was -1.99% (inactive). For CCN(CC)c1ccc(C2C3CCCCC3(O)CCN2CC(=O)Nc2ccccc2)cc1 (centres undefined), the inhibition was 78.2% (active). For O=C(C[n+]1ccccc1)N/N=C/c1ccc(O)cc1, the inhibition was -6.86% (inactive). For COCCN(C(=O)C(C)C)c1nnc(-c2ccc(C(C)(C)C)cc2)s1, the inhibition was 8.79% (inactive). In the case of Cc1cc(C(=O)N/N=C/c2cc([N+](=O)[O-])cc(C)c2O)n[nH]1, the inhibition is reported as 80.3% (active). With NC(=O)C[n+]1cccc(C(N)=O)c1 the inhibition was -3% (inactive). With COc1cccc(CNC(=O)CCN2C(=S)NC(C)(C)CC2C)c1 (centres undefined) the inhibition was -13.5% (inactive). In the case of Cn1c(=O)[nH]c(=O)c2c1nc(N(CCO)Cc1ccccc1)n2Cc1ccccc1Cl, the inhibition is reported as 23.7% (inactive). For CN(c1ccc(OCC(=O)OCC(=O)Nc2cccc([N+](=O)[O-])c2)cc1)S(=O)(=O)c1ccc(F)cc1, the inhibition was -5.95% (inactive). For CN(C)c1ccc(C(=S)N2CCN(C(=S)Nc3ccc(Cl)cc3)CC2)cc1, the inhibition was -3.85% (inactive). With CCc1ccccc1N(CC(=O)NCCSCc1ccco1)S(C)(=O)=O the inhibition was -4.33% (inactive). In the case of COc1ccc(S(=O)(=O)N(C)C)cc1NC(=O)CSc1ncccn1, the inhibition is reported as 6.96% (inactive). In the case of Cc1ccccc1NS(=O)(=O)CCCCC(Cl)(Cl)Cl, the inhibition is reported as 5.47% (inactive). For CC(C)C(=O)OCC(=O)Nc1ccc2c(c1)CCC2, the inhibition was -3.35% (inactive). For Cc1ccc(Nc2nc(CSc3nnc(-c4ccncc4)n3-c3ccccc3C)cs2)cc1, the inhibition was 28.5% (inactive). For Cc1[nH]c(=O)c(C(=O)/C=C/c2ccccc2)c2c1CCCC2, the inhibition was 98.8% (active). For CCOc1ccc(NS(=O)(=O)c2cc(C)c(C)cc2C)cc1, the inhibition was 5.1% (inactive). With CC(=O)Nc1cccc([N+](=O)[O-])c1 the inhibition was -0.87% (inactive). For CC1CN(C2CCN(C(=O)COc3ccccc3)CC2)CC(C)O1 (centres undefined), the inhibition was 88.1% (active). In the case of COc1ccccc1CNCc1cccs1, the inhibition is reported as 7.82% (inactive). For Cc1c(NC(=O)CSc2cccc3cccnc23)c(=O)n(-c2ccccc2)n1C, the inhibition was 44.5% (inactive). For COC(=O)c1ccc(C2CC(=O)Nc3cc(OC)c(OC)cc32)cc1 (centres undefined), the inhibition was 53.2% (active). With CC(C)CCNC(=O)Cn1c(=O)oc2cc(S(=O)(=O)N3CC(C)CC(C)C3)ccc21 (centres undefined) the inhibition was -10.9% (inactive). In the case of Cc1ccc(-c2cn3cc(C)ccc3n2)cc1, the inhibition is reported as 87.7% (active). For Cc1cc(C)n(CC(O)CN(c2ccccc2)S(=O)(=O)c2ccc3ccccc3c2)n1 (centres undefined), the inhibition was 61.1% (active). For c1ccc(-c2nccc(-c3ccc(-n4cnc5ccccc54)cc3)n2)nc1, the inhibition was 101% (active). For CCCCN(CC(=O)NC(C)(C)C)C(=O)C(=O)Nc1ccc2c(c1)OCCO2, the inhibition was -6.64% (inactive). For COc1ccc2oc(=O)c(C(=O)N3CCCC3)cc2c1, the inhibition was -7.26% (inactive). For CCCn1c(C(O)c2cc(OC)ccc2OC)nc2ccccc21 (centres undefined), the inhibition was 19% (inactive). In the case of CCc1ccc(-c2nn(-c3ccccc3)cc2CSC(=N)N)cc1, the inhibition is reported as 100% (active). With CCOC(=O)C1CCCN(C(=O)c2cccc(S(=O)(=O)N3CCOCC3)c2)C1 (centres undefined) the inhibition was -6.48% (inactive). For COc1ccccc1NC(=O)C[n+]1ccccc1, the inhibition was -3.72% (inactive). In the case of O=C(/C(=C/c1cccc(Cl)c1)c1nc2ccccc2[nH]1)c1ccccc1, the inhibition is reported as 101% (active). In the case of COc1cccc(/C=C/C(=O)Nc2ccc3c(c2)OCCO3)c1, the inhibition is reported as 13.7% (inactive). With COc1ccc(S(=O)(=O)N2CCOCC2)cc1NC(=O)CSc1ncnc2ccccc12 the inhibition was 23% (inactive). With CC(C)(C)C(=O)NC(NC(=S)Nc1ccc(S(N)(=O)=O)cc1)C(Cl)(Cl)Cl (centres undefined) the inhibition was 2.02% (inactive). In the case of CCC(=O)c1ccc(OCC(O)CN2C(=O)NC(C)(C)C2=O)cc1 (centres undefined), the inhibition is reported as -2.21% (inactive). In the case of COc1ccnc(Oc2ccccc2)c1-c1ncn[nH]1, the inhibition is reported as -5.3% (inactive). With CN(C)c1ccc(C(CC(=O)O)C(=O)O)cc1 (centres undefined) the inhibition was -3.91% (inactive). For COC(=O)CNC(=O)C(CCSC)NC(C)=O (centres undefined) (Ac-[ξM]-Gly-OMe), the inhibition was -3.76% (inactive). With CC1CCC2(CC1)NC(=O)N(Cc1nnc(-c3cccs3)o1)C2=O (centres undefined) the inhibition was 1.95% (inactive). In the case of Cc1ccc(NC(=S)N(CCN2CCCCC2)Cc2ccco2)cc1C, the inhibition is reported as 13.2% (inactive). For CC(C)Cc1nn2c(=O)cc(O)nc2s1, the inhibition was 54.9% (active). In the case of Cc1ccc(CN(C)CC(=O)Nc2cccc([N+](=O)[O-])c2)o1, the inhibition is reported as 8.58% (inactive). In the case of CCOC(=O)C1CCCN(C(=O)c2sc3nc(C)nc(N4CCOCC4)c3c2C)C1 (centres undefined), the inhibition is reported as -2.76% (inactive). For C/C(=N\NC(=S)NCc1ccccc1)C1CCCCC1, the inhibition was 89.9% (active). For CC(=C1C(=O)c2ccccc2C1=O)N1CCN(c2ccccn2)CC1, the inhibition was -2.16% (inactive). With CC(C)N(C(=O)CSc1nc(COc2ccccc2)nc2ccccc12)C(C)C the inhibition was 21.6% (inactive). In the case of O=c1cnnc(Nc2ccccc2)[nH]1, the inhibition is reported as -6.97% (inactive). For COC(=O)c1ccc(CN2CCC(CO)(Cc3ccc(OC)cc3)CC2)cc1, the inhibition was 86.4% (active). For CC(C)(O)C#Cc1ncc(C(F)(F)F)cc1Cl, the inhibition was -3.82% (inactive). In the case of Cc1cccc(NC(=O)c2sc(-c3ccccc3)nc2-c2ccc([N+](=O)[O-])cc2)c1, the inhibition is reported as 99.5% (active). For C/C=C/c1ccc(OCCOc2ccc(C=O)cc2OC)c(OC)c1, the inhibition was -4.56% (inactive). In the case of C=CCn1c(=NC(=O)c2cccs2)sc2cc(NC(C)=O)ccc21, the inhibition is reported as 9.06% (inactive). With O=C(O)CC1S/C(=N\N=C/c2ccccc2O)N(c2ccc(O)cc2)C1=O (centres undefined) the inhibition was -7.61% (inactive). In the case of CC1=C/C(=N\S(=O)(=O)c2ccccc2)C(C(C)C)=CC1=O, the inhibition is reported as -0.21% (inactive). With COc1ccc(C(=O)Nc2ccccc2C(=O)N/N=C/c2ccccc2OC)cc1 the inhibition was 6.31% (inactive). For COc1ccc(CCNC(=O)CSc2nnc3ccc(-c4ccncc4)nn23)cc1, the inhibition was -2.23% (inactive). For CC(=O)c1ccc(N2CCN(CC(=O)Nc3ccccc3N3CCOCC3)CC2)cc1, the inhibition was 12.9% (inactive). With Cc1nc2sc3c(c2c(=O)n1NC(=O)CCl)CCCC3 the inhibition was -0.99% (inactive). In the case of O=S(=O)(NC1CC1)c1ccc2c3c(cccc13)CC2, the inhibition is reported as 3.72% (inactive). With CC1CCN(CCC(=O)Nc2ccccc2)CC1 the inhibition was 18.3% (inactive). With CN(C)S(=O)(=O)c1cccc(NC(=O)COC(=O)/C=C/c2cccs2)c1 the inhibition was -4.76% (inactive). With CCCCNC(=S)N/N=C1\CCCCc2ccccc21 the inhibition was 97.5% (active).
